Source: PubChem BioAssay (National Center for Advancing Translational Sciences (NCATS))
A selection: hits, their analogues and other compounds. The true share with any hit is near 2.7%.
ATXN2 expr inh = ATXN2 expression inhibition; Potency, µM (top dose mostly 57 µM), for inactives: at the top dose activity change, negative = inhibition, actives largely listed as inhibitors; HEK-293 ATXN2-luciferase reporter, luminescence, 24 h; hit rate 0.72% among 360,000; note: % is set by controls: 0 for no effect and ±100 for the full control effect; nearly all actives have a fitted effect of over 55% in size
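ATXN2-luciferase reporter cells (luciferase flanked by upstream and downstream ATXN2 gene portions) were treated 24 h at 37 °C with compounds at up to 57 uM. SteadyGlo luminescence gave expression; GF-AFC fluorescence gave viability.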
TGFb inhibitor = inhibitors of TGF-b signaling; HepG2 CAGA-GFP TGF-b/SMAD3 reporter, GFP fluorescence, 18 h; TGF-beta stimulated, 500 pg/mL final; Potency, µM (doses to about 46.1 µM), for inactives: at the top dose activity, negative = inhibition, hits mostly inhibitors; hit rate 1.2% among 410,000; AID 588855; note: % is set by controls: 0 for no effect and ±100 for the full control effect; nearly all actives have a fitted effect of over 65% in size
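Inhibition of TGF-beta-driven CAGA-GFP reporter expression in HEPG2 cells is measured by cellular GFP fluorescence after 18 h stimulation with 500 pg/mL recombinant TGF-beta in 1% FBS medium at 37 degrees C.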
ATXN viability = cell viability loss in ATXN counter-screen; S2 cells (HEK-293 line with an ATXN2-luciferase reporter) viability, CellTiter-Fluor protease fluorescence, 24 h; AID 651635; Potency, µM (titrated, usually from 56.7 µM), most hits filed as cytotoxic; hit rate 0.49% among 400,000; note: nearly all actives have a fitted effect of over 40% in size
HepG2 viability = counter-screen for TGF-b inhibitors: cytotoxicity in HepG2 cells. Potency, µM (titrated, usually from 46.1 µM), for inactives: at the top dose activity change, negative = cytotoxicity, actives largely listed as cytotoxic. hit rate 0.76% among 410,000. HepG2 CAGA-GFP viability, ATP luminescence, 18 h
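CellTiter-Glo luminescence gave cytotoxicity after 18 hours at 37 degrees C. The cells were HepG2 CAGA-GFP in 1% FBS DMEM, stimulated with 500 pg/mL TGF-beta after compound addition. %Activity was normalised to no-cell wells (complete cell-killing) and DMSO (no toxicity), and curves were fitted and classified.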
12-LOX inh = ALOX12 (human) lipoxygenase inhibition; purified 12hLO, xylenol orange hydroperoxide absorbance; hit rate 1.1% among 580,000; Potency, µM (titrated, usually from 108 µM), for the others: at the top dose activity change, negative = inhibition, hits mostly inhibitors; P18054; note: % is set by controls: 0 for no effect and ±100 for the full control effect
Target sequence (P18054 whole entry, looked up): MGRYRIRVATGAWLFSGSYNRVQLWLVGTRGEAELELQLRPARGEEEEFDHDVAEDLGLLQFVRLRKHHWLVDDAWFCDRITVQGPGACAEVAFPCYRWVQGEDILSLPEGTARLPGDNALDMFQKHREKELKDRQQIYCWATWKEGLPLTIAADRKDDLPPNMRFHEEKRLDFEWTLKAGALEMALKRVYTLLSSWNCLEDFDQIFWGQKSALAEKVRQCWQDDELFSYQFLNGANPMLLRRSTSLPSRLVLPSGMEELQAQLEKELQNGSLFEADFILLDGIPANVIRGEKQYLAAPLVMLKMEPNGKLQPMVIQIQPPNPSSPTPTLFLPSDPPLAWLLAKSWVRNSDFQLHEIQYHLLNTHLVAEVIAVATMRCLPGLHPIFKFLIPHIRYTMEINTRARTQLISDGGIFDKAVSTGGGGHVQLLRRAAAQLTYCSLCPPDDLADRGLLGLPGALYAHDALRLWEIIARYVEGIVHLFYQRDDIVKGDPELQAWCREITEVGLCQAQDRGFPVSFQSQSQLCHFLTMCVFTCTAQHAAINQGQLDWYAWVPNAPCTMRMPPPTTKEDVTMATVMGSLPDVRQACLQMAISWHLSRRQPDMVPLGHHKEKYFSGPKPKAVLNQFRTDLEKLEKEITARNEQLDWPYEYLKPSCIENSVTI
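Hydroperoxide product was detected by ferrous iron/xylenol orange as the 573 to 405 nm absorbance ratio. Arachidonic acid at 40 uM (final) was turned over for 30 min at room temperature by 150 nM human 12hLO, pH 7.0 Hepes buffer, after 15 min compound preincubation.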
An asterisk follows results filed as active; i = inactive; ? = inconclusive; / = not tested or not shown; ! = not confirmed by another sample; [ ] = remark or other dose. Calls come from the whole dose curve; as a rule, active = well fitted curve in the direction sought with a large enough effect; inconclusive = small, poorly fitted or top-dose-only effect, or another doubt; inactive = no such curve, though single readings can be large; an effect the other way counts as inactive or inconclusive. Potency is the fitted concentration of half-maximal effect.

SMILES	ATXN2 expr inh	TGFb inhibitor	ATXN viability	HepG2 viability	12-LOX inh
Cc1ccc(F)cc1-c1nc(NC(C)C)nc2cc(-c3ccccc3)sc12	0.7%	0.3%	i	-17.0%	?
CC(=O)OC(COC1CC2CCC1(C)C2(C)C)C[N+]1(C)CCCCC1 (centres undefined)	/	/	/	/	12.6µM*
[C-]#[N+][C@H](O[C@@H]1O[C@H](CO)[C@@H](O)[C@H](O)[C@H]1O)c1ccccc1	-8.2%	5.2%	i	1.8%	-4.4%
CCN(CC)S(=O)(=O)c1ccc(F)c(C(=O)NCC2COc3ccccc3O2)c1 (centres undefined)	/	/	/	/	-1.7%
COc1cccc(Nc2nc(C(N)Cc3ccccc3)cs2)n1 (centres undefined)	?	11.2µM*	?	-95.4%	-10.4%
N#CC1=C(N)OC2=C(C(=O)CC(c3ccccc3)C2)C1c1ccccc1C(F)(F)F (centres undefined)	/	/	/	/	-3.5%
CC1=NN2C(=N)/C(=C\c3cc(C)n(Cc4ccccc4)c3C)C(=O)N=C2S1	-0.5%	8.2%	?	-14.6%	189.8%
CCOC(=O)c1[nH]c2ccc(F)cc2c1NC(=O)c1cc(OC)c(OC)c(OC)c1	5.6%	?	i	-26.6%	-15.9%
Cc1cc2c(c(=O)n(-c3ccccc3)c(=O)n2CC(=O)Nc2ccccc2F)n1C	/	/	/	/	44.7µM*
c1ccc2c(C(c3c[nH]c4ccccc34)c3c[nH]c4ccccc34)c[nH]c2c1	/	?	/	-109.5%	/
CC(=O)NS(=O)(=O)c1ccc(NC(=S)Nc2ccccc2)cc1	/	0.9%	i	-3.6%	14.9%
Cc1cccc(C(=O)Nc2ccc(C(=O)/C=C/c3cccnc3)cc2)c1	?	1.41µM*	?	-59.8%	?
Cc1cccc(N2CCN([C@H]3CS(=O)(=O)C[C@@H]3S(=O)(=O)c3ccc(Cl)cc3)CC2)c1C	/	/	/	/	1.5%
Fc1ccccc1COc1ccccc1CNCC1CCNCC1	/	/	/	/	-0.2%
COc1cc(OC)c(-c2c(-c3ccccc3)ncn2CCF)cc1OC	/	/	/	/	-1.3%
C#CCN(C[C@@H]1[C@@H](OC(=O)NCC2CCCCC2)[C@@H](OC(=O)NCC2CCCCC2)Cn2c(=O)ccc(=O)n21)S(=O)(=O)c1ccc(C)cc1	3.55µM*	7.08µM*	3.55µM*	-87.1%	?
COc1ccc(CC(N)c2csc(NC(=O)c3cc(C(C)(C)C)oc3C)n2)cc1 (centres undefined)	?	?	28.2µM*	-102.7%	?
COc1ccc(CN2CCNC(=O)C2CC(=O)NCCC2=CCCCC2)c(F)c1 (centres undefined)	6.4%	7.3%	i	-21.6%	11.2µM*
COc1ccc(NC(=O)c2nn(C)c3c2CSc2ccc(C)cc2-3)cc1OC	-34.1%	-27.2%	i	11.2µM*	-9.3%
CN(C)CCCNc1nc2cc(-c3cccc(C(F)(F)F)c3)sc2c(=O)n1C	20µM*	?	31.6µM*	-92.9%	-16.3%
Cc1ccc(S(=O)(=O)c2nc(-c3ccco3)oc2SCC(C)C)cc1	-18.4%	?	i	-6.4%	?
C=C1C(=O)[C@@]23[C@H](O)C[C@@H]4C(C)(C)CC[C@H](O)[C@]4(C)[C@@H]2C[C@H](O)[C@@H]1[C@H]3O	-2.9%	12.6µM*	17.8µM*	-77.3%	17.5%
Oc1cccc2c(N=Cc3ccc(F)c(F)c3)cccc12	/	/	/	/	22.4µM*
O=Nc1c(O)n(Cc2ccc(Cl)c(Cl)c2)c2ccccc12	?	0.0%	?	12.6µM*	-48.3%
Cc1ccc(S[C@@H](CCN2CC[C@H](O)CCC2=O)c2ccccc2)cc1	1.1%	?	i	-5.5%	35.5µM*
SMILES	ATXN2 expr inh	TGFb inhibitor	ATXN viability	HepG2 viability	12-LOX inh
CC1CCCCN1CCCNC(=O)c1ccc2c(c1)sc1nc(-c3ccc(F)cc3)cn12 (centres undefined)	14.1µM*	?	31.6µM*	12.6µM*	-15.2%
Cc1ccc(NCc2nc3ccccc3n2CCOc2ccccc2)cc1	19.1%	17.8µM*!	?	-28.8%	1.4%
Cc1nc2ccccc2nc1COC(=O)c1cnc2ccccc2n1	/	/	/	/	14.5%
CCOC(=O)c1sc(CC(=O)Nc2ccccc2C)nc1C	/	/	/	/	8.91µM*
Cc1ccc(NC(=S)NCC(C)CSc2ccc(Cl)cc2)cc1 (centres undefined)	-7.3%	0.7%	i	-6.3%	?
CC(C)(C)S(=O)N1Cc2cc(C(=O)N3CCOCC3)nc(-c3cccc(Br)c3)c2[C@H]1CCO (some centres undefined)	6.6%	?	i	-4.8%	5.01µM*
COc1ccc(C(C)NC(=O)CCOc2ccc(Cl)cc2)cc1F (centres undefined)	/	/	/	/	3.3%
COc1cc(/C=N/O)ccc1OCc1ccc(C(=O)O)cc1	0.708µM*	8.9%	i	-32.2%	-18.3%
COc1ccccc1Nc1nn2c(=O)c3ccc(C(=O)NCc4ccc(F)cc4)cc3nc2s1	?	3.16µM*	?	3.98µM*	?
CCOC(=O)c1ccc(NC(=O)Cc2coc3cc4c(cc23)CCC4)cc1	-9.1%	?	i	-7.0%	-13.0%
COc1cccc2cc(C(=O)/C=C/c3ccc(C#N)cc3)oc12	/	/	/	/	54.1%
C=C1C(=O)[C@]23C[C@H]1CC[C@H]2[C@]1(C)[C@@H](OC(C)=O)CC[C@@](C)(C(=O)O)[C@H]1C[C@@H]3OC(C)=O	17.8µM*	10µM*	?	-85.5%	3.5%
COc1cccc(CN2CCCN(S(=O)(=O)c3ccccc3)CCC(=O)NCC2)n1	/	/	/	/	35.1%
COC(=O)c1c(NC(=O)C(C)(C)C)sc2c1C(C(=O)OC)CC2 (centres undefined)	-13.0%	4.5%	i	-0.1%	0.0%
O=C1ON=C(c2ccc(Cl)c([N+](=O)[O-])c2)/C1=C/c1cccc([N+](=O)[O-])c1O	2.8%	-11.7%	i	-0.3%	73.7%
CCCc1noc(-c2cn(C3CCN(C(=O)c4ccc5c(c4)OCO5)CC3)nn2)n1	/	/	/	/	-4.8%
Cc1ccc(C(=O)CNc2cc(C)ccc2C)cc1	2.4%	-11.4%	i	-7.9%	0.0%
CCn1c(SCC(=O)Nc2cccc(NC(C)=O)c2)nnc1-c1ccco1	-9.0%	0.0%	i	0.5%	-10.7%
O=C(/C=C/c1ccccc1)c1ccc2c(c1)OCCCCO2	55.2%	-15.0%	i	-55.3%	-3.8%
CCOC(=O)c1c(C)[nH]c(-c2csc(C)n2)c1C	34.1%	4.1%	i	-6.8%	-15.0%
O=C(Nc1ccc2c(c1)CCC2)c1ccc2ccccc2c1	/	/	/	/	-39.9%
